# Measurements published in article PMC7862700, “An all-to-all approach to the identification of sequence-specific readers for epigenetic DNA modifications on cytosine”.
# Legend:
# Experiment in all cases: DAPPL (digital affinity profiling via proximity ligation, sequencing); 10 mM Tris-HCl pH 7.5, 50 mM NaCl, 1 mM DTT, 4% glycerol, room temperature, 30 min; GST-TFs on glutathione beads, 16-mer random dsDNA library, 0.1% formaldehyde crosslink after washing; high values mean tight binding
# Details in all cases: protein: recombinant; tags: N-terminal GST; dsDNA, one strand shown
# ETV5 = ETV5 (Homo sapiens, UniProt P41161 1-510)
# ETV5, sequence (P41161 whole entry, the tested form may be a part): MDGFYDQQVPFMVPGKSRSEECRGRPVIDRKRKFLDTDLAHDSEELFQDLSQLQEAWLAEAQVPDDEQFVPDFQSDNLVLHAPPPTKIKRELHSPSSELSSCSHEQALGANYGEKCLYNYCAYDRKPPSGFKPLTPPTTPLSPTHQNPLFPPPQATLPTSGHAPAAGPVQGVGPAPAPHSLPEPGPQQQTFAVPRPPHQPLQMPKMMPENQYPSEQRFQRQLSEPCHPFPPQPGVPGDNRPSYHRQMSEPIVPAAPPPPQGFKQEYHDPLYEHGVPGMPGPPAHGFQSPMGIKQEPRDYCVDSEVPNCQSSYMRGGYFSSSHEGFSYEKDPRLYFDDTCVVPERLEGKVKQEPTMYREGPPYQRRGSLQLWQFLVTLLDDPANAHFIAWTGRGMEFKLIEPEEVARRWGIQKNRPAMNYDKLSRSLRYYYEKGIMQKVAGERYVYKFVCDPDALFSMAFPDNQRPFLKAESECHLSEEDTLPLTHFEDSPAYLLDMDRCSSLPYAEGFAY
# Summary of the method: (§1)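 Human transcription factors carrying a GST fusion were produced in yeast, bound to glutathione beads, tagged with DNA barcodes and pooled together with a tag-only sample. Each pool was held with 200 nmole of a random double-stranded 16-mer DNA library in Tris/NaCl/DTT/glycerol buffer for 30 min at room temperature, then washed, crosslinked in 0.1% formaldehyde, proximity-ligated with BsaI/T4 ligase (1 h, 37 °C), PCR-amplified and sequenced on an Illumina NextSeq500. Binding signal is the read frequency of each hexamer for a given factor divided by its frequency in the tag-only sample.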
# SPIC = target: T1, SPIC (Homo sapiens, UniProt Q8N5J4 1-248)
# T1 sequence: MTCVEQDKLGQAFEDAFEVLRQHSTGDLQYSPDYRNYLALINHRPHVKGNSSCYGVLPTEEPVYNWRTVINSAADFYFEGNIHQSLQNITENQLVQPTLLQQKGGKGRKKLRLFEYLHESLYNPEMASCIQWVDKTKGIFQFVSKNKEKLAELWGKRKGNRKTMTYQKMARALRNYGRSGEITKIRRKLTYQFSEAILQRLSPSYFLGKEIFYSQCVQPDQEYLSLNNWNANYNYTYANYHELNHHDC
# Summary of the method: as §1
# ELF4 = ELF4 (Homo sapiens, UniProt Q99607 1-663)
# ELF4, sequence (Q99607 whole entry): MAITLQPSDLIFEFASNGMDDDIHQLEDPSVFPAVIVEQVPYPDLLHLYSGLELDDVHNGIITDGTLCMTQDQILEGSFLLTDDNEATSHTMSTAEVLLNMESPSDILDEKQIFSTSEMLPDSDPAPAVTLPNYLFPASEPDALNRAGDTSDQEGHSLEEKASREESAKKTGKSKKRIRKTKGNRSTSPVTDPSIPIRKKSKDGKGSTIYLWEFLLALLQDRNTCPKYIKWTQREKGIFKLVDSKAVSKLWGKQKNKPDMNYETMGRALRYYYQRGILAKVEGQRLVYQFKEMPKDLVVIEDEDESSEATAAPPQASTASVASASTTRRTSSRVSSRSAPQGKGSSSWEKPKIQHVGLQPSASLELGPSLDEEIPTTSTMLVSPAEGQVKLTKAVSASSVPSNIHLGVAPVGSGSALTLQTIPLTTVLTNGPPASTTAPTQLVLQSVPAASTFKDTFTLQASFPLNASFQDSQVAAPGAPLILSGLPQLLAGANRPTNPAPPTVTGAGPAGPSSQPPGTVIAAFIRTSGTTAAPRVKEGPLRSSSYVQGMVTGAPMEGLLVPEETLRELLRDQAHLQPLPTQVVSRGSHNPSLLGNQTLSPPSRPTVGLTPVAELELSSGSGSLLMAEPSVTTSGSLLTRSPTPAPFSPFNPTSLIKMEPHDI
# Summary of the method: as §1
# ETV1 = ETV1 (Homo sapiens, UniProt P50549 1-477)
# ETV1, sequence (P50549 whole entry): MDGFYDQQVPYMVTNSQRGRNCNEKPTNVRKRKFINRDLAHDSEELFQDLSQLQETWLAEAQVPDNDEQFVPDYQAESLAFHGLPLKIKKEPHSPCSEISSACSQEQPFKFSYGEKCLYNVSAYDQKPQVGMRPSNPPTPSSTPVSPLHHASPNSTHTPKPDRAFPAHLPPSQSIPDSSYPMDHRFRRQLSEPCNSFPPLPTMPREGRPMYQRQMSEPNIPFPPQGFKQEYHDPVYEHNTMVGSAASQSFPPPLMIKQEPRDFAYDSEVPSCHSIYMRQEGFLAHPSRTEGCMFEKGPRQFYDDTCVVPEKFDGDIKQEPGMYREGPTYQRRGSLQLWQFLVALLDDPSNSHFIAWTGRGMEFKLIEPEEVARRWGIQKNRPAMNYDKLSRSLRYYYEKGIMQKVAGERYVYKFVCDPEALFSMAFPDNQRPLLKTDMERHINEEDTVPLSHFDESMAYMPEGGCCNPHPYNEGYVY
# Summary of the method: as §1
# ERF = target: T2, ERF (Homo sapiens, UniProt P50548 1-548)
# T2 sequence: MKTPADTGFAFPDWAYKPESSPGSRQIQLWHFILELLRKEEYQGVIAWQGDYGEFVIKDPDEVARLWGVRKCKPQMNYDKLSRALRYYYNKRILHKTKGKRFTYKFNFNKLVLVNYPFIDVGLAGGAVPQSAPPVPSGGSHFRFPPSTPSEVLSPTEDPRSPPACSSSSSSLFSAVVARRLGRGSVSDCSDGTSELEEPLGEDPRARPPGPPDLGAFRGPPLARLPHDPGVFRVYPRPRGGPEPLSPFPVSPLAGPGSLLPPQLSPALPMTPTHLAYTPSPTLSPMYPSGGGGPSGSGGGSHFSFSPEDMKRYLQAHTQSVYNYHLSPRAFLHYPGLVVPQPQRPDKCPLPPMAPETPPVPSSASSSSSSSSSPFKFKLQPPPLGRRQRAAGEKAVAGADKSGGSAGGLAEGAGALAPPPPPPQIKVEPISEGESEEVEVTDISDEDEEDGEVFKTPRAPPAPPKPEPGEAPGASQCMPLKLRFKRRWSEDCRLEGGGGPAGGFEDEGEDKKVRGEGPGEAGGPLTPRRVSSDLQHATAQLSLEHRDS
# Summary of the method: as §1
# ETV3L = target: T3, ETV3L (Homo sapiens, UniProt Q6ZN32 1-361)
# T3 sequence: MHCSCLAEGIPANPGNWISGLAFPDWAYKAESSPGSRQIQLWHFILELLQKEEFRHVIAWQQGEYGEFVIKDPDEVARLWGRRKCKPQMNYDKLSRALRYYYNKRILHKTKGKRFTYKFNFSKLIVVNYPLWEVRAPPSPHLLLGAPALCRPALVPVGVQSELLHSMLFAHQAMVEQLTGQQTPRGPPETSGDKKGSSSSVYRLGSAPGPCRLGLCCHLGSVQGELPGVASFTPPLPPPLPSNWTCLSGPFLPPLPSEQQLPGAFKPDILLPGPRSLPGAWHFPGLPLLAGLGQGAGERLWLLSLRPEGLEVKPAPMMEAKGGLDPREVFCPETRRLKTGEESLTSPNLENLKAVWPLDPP
# Summary of the method: as §1
# ETS2 = target: T4, ETS2 (Homo sapiens, UniProt P15036 1-469)
# T4 sequence: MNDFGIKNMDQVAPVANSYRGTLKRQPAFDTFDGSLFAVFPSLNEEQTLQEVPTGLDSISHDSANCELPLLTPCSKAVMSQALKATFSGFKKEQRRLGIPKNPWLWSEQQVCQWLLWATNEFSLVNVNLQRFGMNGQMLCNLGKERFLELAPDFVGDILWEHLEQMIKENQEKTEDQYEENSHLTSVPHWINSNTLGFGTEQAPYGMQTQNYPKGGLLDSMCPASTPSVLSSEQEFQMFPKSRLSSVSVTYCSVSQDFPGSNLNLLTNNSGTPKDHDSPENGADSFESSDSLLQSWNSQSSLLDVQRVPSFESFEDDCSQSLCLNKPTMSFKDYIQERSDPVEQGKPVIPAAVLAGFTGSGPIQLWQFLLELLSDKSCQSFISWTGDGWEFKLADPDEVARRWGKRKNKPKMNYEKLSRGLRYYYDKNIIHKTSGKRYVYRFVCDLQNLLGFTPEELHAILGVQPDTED
# Summary of the method: as §1
# SPDEF = target: T5, SPDEF (Homo sapiens, UniProt O95238 1-335)
# T5 sequence: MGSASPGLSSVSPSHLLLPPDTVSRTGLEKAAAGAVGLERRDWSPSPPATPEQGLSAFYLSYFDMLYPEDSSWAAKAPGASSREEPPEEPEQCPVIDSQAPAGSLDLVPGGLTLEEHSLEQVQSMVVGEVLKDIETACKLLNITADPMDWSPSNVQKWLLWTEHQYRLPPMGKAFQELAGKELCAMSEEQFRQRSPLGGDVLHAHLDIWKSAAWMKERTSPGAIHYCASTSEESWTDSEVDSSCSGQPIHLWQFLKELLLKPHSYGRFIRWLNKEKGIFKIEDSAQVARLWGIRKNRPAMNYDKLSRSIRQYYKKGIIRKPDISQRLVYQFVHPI
# Summary of the method: as §1
# ETV3 = target: T6, ETV3 (Homo sapiens, UniProt P41162-2 1-143)
# T6 sequence: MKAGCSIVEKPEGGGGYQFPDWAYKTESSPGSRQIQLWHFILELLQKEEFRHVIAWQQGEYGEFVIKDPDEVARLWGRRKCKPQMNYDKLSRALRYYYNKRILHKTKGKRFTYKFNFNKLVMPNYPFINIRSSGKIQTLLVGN
# Summary of the method: as §1
# ETV6 = ETV6 (Homo sapiens, UniProt P41212 1-452)
# ETV6, sequence (P41212 whole entry): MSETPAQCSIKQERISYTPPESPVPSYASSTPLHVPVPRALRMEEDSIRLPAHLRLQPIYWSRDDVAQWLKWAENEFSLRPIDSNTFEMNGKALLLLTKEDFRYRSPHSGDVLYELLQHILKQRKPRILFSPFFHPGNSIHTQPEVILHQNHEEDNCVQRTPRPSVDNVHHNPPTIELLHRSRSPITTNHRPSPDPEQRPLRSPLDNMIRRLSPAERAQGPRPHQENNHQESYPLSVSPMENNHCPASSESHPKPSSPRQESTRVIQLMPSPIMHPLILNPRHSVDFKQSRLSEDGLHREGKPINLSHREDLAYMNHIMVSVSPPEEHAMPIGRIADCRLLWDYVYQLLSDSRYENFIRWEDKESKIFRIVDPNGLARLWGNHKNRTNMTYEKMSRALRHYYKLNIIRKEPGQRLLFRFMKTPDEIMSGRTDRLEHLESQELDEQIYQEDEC
# Summary of the method: as §1
sequence,measurement,setting,value
ACGTTG,binding signal,ETV5,"1.03 fold enrichment (6-mer frequency, TF over GST control)"
same,binding signal,SPIC,"1.28 fold enrichment (6-mer frequency, TF over GST control)"
same,binding signal,ELF4,"1.13 fold enrichment (6-mer frequency, TF over GST control)"
same,binding signal,ETV1,"1.06 fold enrichment (6-mer frequency, TF over GST control)"
same,binding signal,ERF,"1.07 fold enrichment (6-mer frequency, TF over GST control)"
same,binding signal,ETV3L,"1.08 fold enrichment (6-mer frequency, TF over GST control)"
same,binding signal,ETS2,"1.07 fold enrichment (6-mer frequency, TF over GST control)"
same,binding signal,SPDEF,"1.17 fold enrichment (6-mer frequency, TF over GST control)"
same,binding signal,ETV3,"1.11 fold enrichment (6-mer frequency, TF over GST control)"
same,binding signal,ETV6,"1.11 fold enrichment (6-mer frequency, TF over GST control)"
